The whole screen tested about 350,000 compounds, of which about 31,000 (8.9%) were called active. Another 15% or so got no clear call; they are omitted. The call rests on the fitted dose curve; in most records, active means well fitted inhibition curve with a large enough effect; inconclusive means small, poorly fitted or top-dose-only effect; inactive means no such curve, though single readings can be large or run the other way. The list comes from a sample in which actives are over-represented; it also holds similar structures and randomly drawn compounds. A call without a number means that no potency is given here.
The compounds below were run against Histone-lysine N-methyltransferase EHMT2 (Homo sapiens) (UniProt Q96KQ7) (assay: qHTS Assay for Inhibitors of Histone Lysine Methyltransferase G9a). Conditions: G9a H3K9 monomethylation, AlphaScreen, 2 h; series mostly up to 59 µM.
Chain of Histone-lysine N-methyltransferase EHMT2 (Homo sapiens) (Q96KQ7 913-1193 limits assumed): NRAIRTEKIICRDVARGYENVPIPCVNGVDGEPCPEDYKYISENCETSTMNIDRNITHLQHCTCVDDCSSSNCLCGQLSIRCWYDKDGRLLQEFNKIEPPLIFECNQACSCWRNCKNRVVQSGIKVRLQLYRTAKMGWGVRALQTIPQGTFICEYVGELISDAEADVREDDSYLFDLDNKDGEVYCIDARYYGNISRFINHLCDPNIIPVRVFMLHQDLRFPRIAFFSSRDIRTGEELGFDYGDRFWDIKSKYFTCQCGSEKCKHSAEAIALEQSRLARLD
Method in brief: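 Chemiluminescent proximity detection of H3K9 monomethylation, read after 10 min bead incubation in the dark. Reaction: 20 nM G9a, 500 nM biotin-H3K9 peptide, 20 uM SAM cofactor, 2 h, room temperature, following 15 min enzyme-compound preincubation.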
With CCc1ccccc1OCCSc1nc(-c2cccs2)nc2cc(=O)[nH]n12 the Potency was “inactive”.
In the case of CN(C)S(=O)(=O)N1CCN(c2ccc([N+](=O)[O-])cc2)CC1, the Potency is reported as “inactive”.
With COc1cc(NC(=O)Nc2ccc(C)cc2)cc([N+](=O)[O-])c1 the activity, negative = inhibition was 9.42% [at 2.33 µM] (inactive).
In the case of CC1CCN(C(=S)c2cccc(O)c2)CC1, the Potency is reported as 14.1 µM (active).
COc1ccc(C(=O)CSc2nc(C)cc(C)n2)cc1[N+](=O)[O-] was tested, and the Potency was “inactive”.
In the case of O=C(Nc1ccccc1C(=O)N1CCCCC1)c1ccco1, the Potency is reported as “inactive”.
Cc1ccc(C2NC(C(=O)O)CS2)cc1 (stereo not drawn) was tested, and the Potency was 31.6 µM (active).
CCn1c(CNC(=O)c2ccco2)nnc1SCC(=O)Nc1cccc(F)c1 was tested, and the Potency was “inactive”.
For Cc1ccc([N+](=O)[O-])cc1S(=O)(=O)N1CCCN(C)CC1, the Potency was 56.2 µM (active).
For CCOc1[nH]n(-c2ccc(Cl)cc2)c(=O)c1C=Nc1ccc(O)cc1, the Potency was “inactive”.
With CCSc1nc(O)c(C(c2cccc(OC)c2)c2c(O)nc(SCC)[nH]c2=O)c(=O)[nH]1 the Potency was 70.8 µM (active).
For O=C(CCn1c(=O)c2ccccc2n(Cc2ccc(Cl)cc2)c1=O)NCc1ccc2c(c1)OCO2, the Potency was “inactive”.
COc1ccccc1NS(=O)(=O)c1ccc(C(=O)N2CCN(c3ccccc3O)CC2)cc1 was tested, and the Potency was 44.7 µM (active).
With Cc1nnc(Sc2nc3c(c(=O)[nH]c(=O)n3C)n2Cc2ccccc2)s1 the activity, negative = inhibition was 17.7% [at 12.7 µM] (inactive).
In the case of Cc1ccccc1-c1nc2scc(CCNC(=O)C(=O)Nc3ccc(F)cc3F)n2n1, the Potency is reported as “inactive”.
With Cc1cc(C)cc(NC(=O)Cc2csc(C)n2)c1 the Potency was “inactive”.
CCc1nc(Nc2ccc3nccnc3c2)c2oc3ccccc3c2n1 was tested, and the Potency was “inactive”.
CC1=CC(C)(C)NC(=S)N1c1ccccc1 was tested, and the Potency was “inactive”.
COc1ccc(C(=O)c2c3ccc([N+](=O)[O-])cc3[n+]([O-])n2CCCN)cc1 was tested, and the activity, negative = inhibition was -22.2% [at 2.33 µM] (inactive).
With Cc1cc(C(=O)OC(C)C(=O)NC2CCCCC2C)c(C)o1 (stereo not drawn) the Potency was “inactive”.
In the case of O=C1CCCC2=C1C(c1ccccc1)n1c(s/c(=C/c3cccc(F)c3)c1=O)=N2 (stereo not drawn), the Potency is reported as 10 µM (active).
With CCC(=O)N1CCc2cc(S(=O)(=O)NC(Cc3ccccc3)C(=O)NCc3ccccc3)ccc21 (stereo not drawn) the Potency was “inactive”.
In the case of Cc1ccc(-c2cnc(NC(=O)CCC(=O)N(C)Cc3ccccc3)n2C)cc1, the activity, negative = inhibition is reported as -4.41% [at 12.7 µM] (inactive).
In the case of COCCNc1ccc(-c2n[nH]c(=O)c3ccccc23)cc1[N+](=O)[O-], the Potency is reported as “inactive”.
CCOC(=O)N/N=C/c1cn(Cc2ccccc2Cl)c2ccccc12 was tested, and the Potency was “inactive”.
For CCN(C(=O)CSc1ncn[nH]1)c1cccc2ccccc12, the Potency was 22.4 µM (active).
For CC1=NN(c2ccc(Cl)c(C(=O)O)c2)C(=O)/C1=C/c1ccc(-c2ccccc2[N+](=O)[O-])o1, the Potency was 31.6 µM (active).
For Cc1sc2nc(SCCO)n(-c3ccccc3)c(=O)c2c1C, the activity, negative = inhibition was -15.9% [at 102 µM] (inactive).
For O=S(=O)(NCCc1ccc(Cl)cc1)c1cccs1, the Potency was “inactive”.
With COc1ccc(NC(=O)c2sc3nc[nH]c(=O)c3c2C)cc1 the Potency was “inactive”.
With Cc1cccc(N2CCN(C(=O)COCc3cc(-c4ccc5c(c4)OCO5)on3)CC2)c1C the Potency was “inactive”.
For CN(C)S(=O)(=O)c1ccc(NC(=O)COC(=O)Cn2[nH]c(=O)c3ccccc3c2=O)cc1, the Potency was “inactive”.
For COCC1CCN(C(=O)C2CCC(=O)N(CC3CCCCC3)C2)CC1 (stereo not drawn), the Potency was “inactive”.
In the case of COc1ccc([C@@H]2[C@@H]3C(=O)N(C(C)(C)C)C(=O)[C@@H]3[C@]3(Cc4ccccc4)C(=O)N(c4cccc(Br)c4)C(=O)N23)cc1, the activity, negative = inhibition is reported as -84.6% [at 2.33 µM] (inactive).
Cc1cc(C)cc(OCC(=O)Nc2c(C(=O)c3ccccc3)oc3ccccc23)c1 was tested, and the Potency was “inactive”.
CCOc1c(OC)cccc1C(=O)NCC1(c2ccccc2)CCCC1 was tested, and the Potency was “inactive”.
For CCc1nnc(SCc2c(F)cccc2Cl)c2cc3sccc3n12, the Potency was “inactive”.
CCCCc1nc2ccccc2c(NC(=O)CN2CCN(C)CC2)c1CCC was tested, and the Potency was 10 µM (active).
CCOC(=O)c1cc(C(C)C)sc1NC(=O)COC(=O)c1nccnc1N was tested, and the activity, negative = inhibition was -18.5% [at 0.501 µM] (inactive).
O=C(CSc1nc2ccccc2[nH]1)N/N=C/C=C\c1ccccc1[N+](=O)[O-] was tested, and the Potency was “inactive”.
For COc1ccc(OCC(=O)NCCS(=O)(=O)N2CCN(c3ccc(F)cc3)CC2)cc1, the Potency was “inactive”.
In the case of O=C(O)CCCN1C(=O)c2ccccc2Sc2ncccc21, the Potency is reported as 50.1 µM (active).
For O=C(Nc1n[nH]c(C(F)(F)F)n1)c1cccs1, the Potency was “inactive”.
With CC1CCN(C(=O)C2CCN(S(=O)(=O)N3CCC4(CC3)OCCO4)CC2)CC1 the Potency was “inactive”.
In the case of COc1cccc(-c2nc(CS(=O)(=O)CC(=O)NCCc3ccc(OC)c(OC)c3)c(C)o2)c1, the Potency is reported as “inactive”.
With COc1cc(OC)cc(C(=O)NCCc2csc3nc(-c4ccccc4F)nn23)c1 the Potency was “inactive”.
For Cc1ccc(OCC(=O)OCc2cc(=O)n3nc(C4CC4)sc3n2)cc1, the Potency was “inactive”.
For CCn1nc(C(=O)NNC(=O)C2CSC3(C)CCC(=O)N23)c2ccccc2c1=O (stereo not drawn), the activity, negative = inhibition was 2.22% [at 12.7 µM] (inactive).
For Cc1cc(C)cc(NC(=O)C(OC(=O)c2ccc(O)cc2)c2ccccc2)c1 (stereo not drawn), the activity, negative = inhibition was -7.57% [at 12.7 µM] (inactive).
O=C(Nc1ccccc1)OCc1cc(-c2ccc(Cl)cc2)on1 was tested, and the Potency was “inactive”.
For CCCCn1c(=O)c(CCC(=O)OCC(=O)Nc2ccc(C)c(Cl)c2)nc2ccccc21, the Potency was “inactive”.
For CCS(=O)(=O)Nc1ccc(C2=NN(S(=O)(=O)c3ccc(F)cc3)C(c3ccco3)C2)cc1 (stereo not drawn), the Potency was 79.4 µM (active).
With CSc1ccc(/C=N/N2CCN(Cc3ccccc3Cl)CC2)cc1 the Potency was 14.1 µM (active).
COc1ccc(N2CCN(C(=S)Nc3ccc(S(N)(=O)=O)cc3)CC2)cc1 was tested, and the Potency was 8.91 µM (active).
In the case of Cc1csc2nc(COC(=O)c3ccccc3NC(=O)c3ccccc3Cl)cc(=O)n12, the Potency is reported as “inactive”.
In the case of CC1(C)Cc2c(sc(NC(=O)C(=O)NCC3CCCO3)c2C(=O)O)CO1 (stereo not drawn), the Potency is reported as “inactive”.
In the case of O=C(NCCS(=O)(=O)N1CCN(c2ccc(F)cc2)CC1)c1ccc2c(c1)OCO2, the activity, negative = inhibition is reported as -0.16% [at 102 µM] (inactive).
For Cc1c(NC(=O)Nc2ccccc2)cccc1[N+](=O)[O-], the activity, negative = inhibition was 15.3% [at 102 µM] (inactive).

From PubChem BioAssay AID504332 (National Center for Advancing Translational Sciences (NCATS), 2011)
Further: nearly all actives have a fitted effect of over 75% in size.
Potency means the concentration at half of the fitted maximal effect.
